This is a sample that favours compounds with a hit; in the whole collection about 11% have one here.
Vaccinia Venus: vaccinia inhibition (Venus reporter); Vaccinia virus Venus reporter expression, fluorescence; Potency, µM (titrated, usually from 36.5 µM), for the others: top-dose activity change, negative = inhibition, most hits filed as inhibitors; 330,000 compounds, 0.46% hits; calls by dose curve; tested in A549 cells; note: % is set by controls: 0 for no effect and ±100 for the full control effect; nearly all actives have a fitted effect of over 30% in size
HCV inhibitor: blocks hepatitis C virus. Huh7.5.1 HCVcc-Cre infection, luciferase reporter, 44 h. Potency, µM (top dose mostly 41.8 µM), inactives show at the top dose activity change, negative = inhibition, hits mostly inhibitors. 340,000 compounds, 3.4% hits; note: % is set by controls: 0 for no effect and ±100 for the full control effect
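Seed cells (1,000/well) for 4 h; treat with compound and infect with HCVcc-Cre, moi about 0.5. Incubate 44 h, then detect luciferase activity.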
Pf growth 48h: P. falciparum growth inhibition at 48 hours (one generation) | AID 504832 | 310,000 compounds, 5.9% hits | P. falciparum luciferase growth in erythrocytes, 48 h | Potency, µM (series often up to 28.7 µM), inactives show at the highest dose activity change, negative = inhibition, most hits filed as inhibitors; note: % is set by controls: 0 for no effect and ±100 for the full control effect
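Luciferase-expressing P. falciparum in infected erythrocytes (2% hematocrit, 0.1% parasitemia final) in RPMI 1640/0.5% Albumax were exposed to compound for 48 hours at 37 C, 5% CO2; growth read as luminescence.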
Pf growth 96h: P. falciparum growth inhibition at 96 hours; P. falciparum luciferase reporter growth, 96 h; Potency, µM (titrated, usually from 28.7 µM), for the others: at the highest dose activity change, negative = inhibition, usual class: inhibitors; 320,000 compounds, 6.9% hits; note: % is set by controls: 0 for no effect and ±100 for the full control effect
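Readout is luminescence from an integrated firefly luciferase in P. falciparum. Red cells, 2% hematocrit and 0.05% parasitemia final, were cultured with compound through two parasite generations (96 hours) at 37 C, 5% CO2.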
VACV mCherry inh: vaccinia inhibition (mCherry reporter) | Vaccinia virus mCherry reporter infection, fluorescence | Potency, µM (titrated, usually from 36.5 µM), for inactives: at the top dose activity change, negative = inhibition, actives largely listed as inhibitors | 310,000 compounds, 0.63% hits | AID 720579; calls by dose curve; tested in A549 cells; note: % is set by controls: 0 for no effect and ±100 for the full control effect; nearly all actives have a fitted effect of over 35% in size
NS1 inh: inhibitors of influenza NS1 protein function. Potency, µM (doses to about 46.1 µM), inactives show at the highest dose activity, positive = more growth. 270,000 compounds, 0.4% hits; calls by dose curve; note: actives are rising curves; nearly all actives have a fitted effect of over 50% in size
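S. cerevisiae expressing influenza A NS1, grown in glucose, washed, then diluted 1:100 into pH 6.0 -URA galactose medium with 23 nl compound. Growth recovery read as OD600; NS1-free strain serves as control.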
Starred values were filed as active, the others as inactive; i = inactive; ? = inconclusive; nt = no result given; ! = repeats disagree; [ ] = remark or other dose. Unless noted, calls come from the whole dose curve; as a rule, active = well fitted inhibition curve with a large enough effect; inconclusive = small, poorly fitted or top-dose-only effect, or another doubt; inactive = no such curve, though single readings can be large or run the other way. Potency is the fitted concentration of half-maximal effect.

SMILES | Vaccinia Venus | HCV inhibitor | Pf growth 48h | Pf growth 96h | VACV mCherry inh | NS1 inh
CN(C)c1nc(OCCNC(=O)Nc2ccccc2)nc(N2CCCCC2)n1 | -5.0% | 11.2µM* | 9.2% | 1.0% | -7.5% | -6.9%
CCN1CCN(C(=O)c2ccc3c(=O)n(Cc4ccccc4OC)c(=S)[nH]c3c2)CC1 | nt | 11.2µM* | -0.9% | 160.1% | nt | 0.4%
COc1ccc2nc3sc(C(=O)NCCN4CCc5ccccc5C4)cc3cc2c1 | 6.4% | -28.6% | 9.28µM* | ? | -5.1% | 2.1%
NC(=O)C1CCCN(C(=S)NCc2ccc3c(c2)OCO3)C1 (stereo not drawn) | -8.4% | -7.8% | 32.5% | 0.0% | i | nt
CN(C)c1ccc(-c2nnn(CC(=O)N3c4ccccc4CCc4ccccc43)n2)cc1 | -0.1% | -15.1% | 2.08µM* | -25.3% | i | -11.8%
CC(C)Cn1c(N)c(C(=O)COC(=O)Cc2cccc(C(F)(F)F)c2)c(=O)n(C)c1=O | -8.5% | 0.6%[8.37 µM] | 9.28µM* | ? | -10.6% | nt
COc1ccc(-c2ccc(C)cc2)cc1[C@H]1[C@@H]2C=CCC[C@@]2(C)C(=O)N1Cc1ccccc1 | -6.2% | 3.7% | 11.7µM* | ? | i | 1.8%
COc1ccc(OC)c(CCNC(=O)c2ccc(CS(=O)(=O)c3ccc(Br)cc3)o2)c1 | -14.6% | ? | -24.1% | ? | i | nt
COc1ccc(-n2cc(C(=O)c3cc(Cl)ccc3O)cc(C#N)c2=O)cc1 | -4.2% | -14.8% | ? | 7.38µM* | -14.3% | nt
O=[N+]([O-])c1cc(C(F)(F)F)ccc1NC1CCN(Cc2ccccc2)CC1 | -16.9% | 0.6% | 7.38µM* | 6.2% | i | -69.1%
Cc1ccccc1OCC(=O)NCc1ccccc1 | 0.8% | 10.3% | 20.2% | 3.7µM* | i | nt
Cc1nc2nc(SCC(=O)NCCCN3CCCCC3)nn2c(C)c1Cc1ccccc1 | -1.7% | ? | ? | -17.9% | i | -1.4%
COCc1nnc(NC(=O)c2ccc(S(=O)(=O)N(C)c3ccccc3)cc2)o1 | -10.9% | 17.2% | ? | -33.4% | -21.8% | -56.7%
CC1CCCC(C)N1C(=O)CCN1C(=O)C2C3C=CC(C3)C2C1=O (stereo not drawn) | nt | 14.8% | 26.8% | 1.65µM* | nt | 5.3%
CCCC(=O)Nc1nc(-c2ccccc2)c(CC)s1 | -1.0% | -10.0% | -7.9% | 4.0% | -7.8% | -32.2%
CCCSc1nc(C)cc(C)c1S(=O)(=O)c1ccccc1C | -21.3% | -22.5% | ? | ? | -4.5% | -21.1%
CN(C)S(=O)(=O)c1cccc(NC(=O)c2ccc(N3CCCC3=O)cc2)c1 | nt | 22.4µM* | nt | nt | nt | nt
[O-]/C(=C(\C(=S)Nc1cccc2ccccc12)[n+]1ccccc1)c1ccc(OC(F)F)cc1 | 7.7% | -19.4% | ? | 14.7µM* | 7.1% | nt
O=C(Nc1ccc(Cl)cc1C(=O)NCc1cccnc1)c1ccco1 | nt | ? | -6.6% | -2.4% | nt | ?
CC(C)=CCN1CCN(Cc2cnc(N3CCCC3)s2)CC1CCO (stereo not drawn) | -0.8% | 10.0% | -1.1% | -2.0% | -2.9% | 4.4%
CCOC(=O)C1=C(C)N=c2s/c(=C\c3cccc(OCC(=O)O)c3)c(=O)n2C1c1ccccc1 (stereo not drawn) | 5.6% | -13.9% | 11.7µM* | 0.928µM* | i | 26.5%
Cc1cc(C)n2c(Nc3ccc4c(c3)OCCO4)c(-c3cc4ccccc4o3)nc2n1 | -10.1% | nt | nt | nt | -3.8% | nt
OCC1(CCCc2ccccc2)CCN(Cc2cnc(N3CCOCC3)s2)CC1 | -16.6% | ? | -7.8% | 9.28µM* | -19.3% | 1.3%
N/C(Cc1cccc2ccccc12)=N\OC(=O)c1cccs1 | -7.8% | 6.0% | 13.1µM* | 9.6% | -2.0% | 6.3%
O=C(CNS(=O)(=O)c1ccccc1)NNC(=O)C(Cl)Cl | 1.3% | 11.7% | 4.5% | 0.8% | i | 11.0%
SMILES | Vaccinia Venus | HCV inhibitor | Pf growth 48h | Pf growth 96h | VACV mCherry inh | NS1 inh
CCCCn1c(NC(=O)c2ccccc2)nc2ccccc21 | -22.5% | 12.6µM* | ? | 4.65µM* | i | -118.1%
CCN(CC)S(=O)(=O)c1ccc(N2CCCC2)c(NC(=O)C2CCCCC2)c1 | nt | 1.3% | 1.8% | 6.8% | nt | 0.7%
COc1ccccc1C(=O)NNC1=NS(=O)(=O)c2ccccc21 | -7.7% | 10.5% | 16.0% | -24.2% | i | 6.2%
COC(=O)C1=C(c2ccc(F)cc2OCc2ccccc2)C[C@@H]2CC[C@H]1N2C(=O)NCc1cccc(F)c1 | ? | ? | 2.33µM* | ? | -14.1% | nt
COc1ccc(NC(=O)c2sc3nc4c(cc3c2N)CN(Cc2ccccc2)CC4)c(OC)c1 | -10.5% | nt | nt | nt | -3.1% | nt
CSc1ccc2c(c1)N(CCCN(C)C)c1ccccc1S2 | nt | nt | nt | nt | nt | -3.5%
COc1ccc(S(=O)(=O)N2CCCCCC2)cc1C(=O)NCc1ccccc1Cl | -22.7% | 8.9% | 5.86µM* | 8.28µM* | -5.2% | nt
CCN(CC)c1ccc(/C=N/NC(=O)c2cccc(S(=O)(=O)Nc3ccccc3OC)c2)cc1 | nt | 11.2µM* | ? | -0.2% | nt | 18.8%
Cc1ccc(NC(=O)CSc2nnc(NC(=O)c3ccc(S(=O)(=O)N4CCOCC4)cc3)s2)cc1 | -6.6% | 27.9% | 25.8% | 37.5% | -6.5% | 2.6%
CCOC(=O)C1CCCN(Cc2nc(Cc3cccc(F)c3)no2)C1 (stereo not drawn) | nt | 1.7% | 10.5% | ? | nt | -5.6%
Oc1[nH]c2ccccc2c1N=Nc1ncnc2c1oc1ccccc12 | nt | nt | 44.1% | 51.4% | nt | -0.8%
C[C@H](NC(=O)[C@@H]1CSC2c3ccccc3C(=O)N21)C(=O)NCCc1ccc(F)cc1 (stereo partly drawn) | -20.4% | 7.5% | 0.0% | -28.4% | -23.4% | ?
CC(C)(C)NC(=S)NC(=O)C12CC3CCC(CC(C3)C1)C2 | -3.2% | -7.0% | 10.4µM* | 0.0% | -11.2% | -10.0%
COc1ccc(NC(C)C(=O)Nc2cc(C(F)(F)F)ccc2N2CCOCC2)c(OC)c1 (stereo not drawn) | -29.2% | ? | 0.117µM* | 0.0465µM* | ? | 3.7%
O=C(/C=C/c1ccccc1Cl)Nc1ccccc1 | -20.9% | ? | 227.7% | 72.8% | i | -62.9%
COc1ccc(NC2=NC3(CCCCC3)N=C(N)N2)cc1 | -1.6% | 1.2% | 0.928µM* | ? | -10.2%[1.46 µM] | ?
CC(C)(C)c1nc2cc(Cl)c([N+](=O)[O-])cc2o1 | ? | -1.5% | 11.4% | 82.9% | ? | 2.0%
C=CC[C@H](CC(=O)N(CCO)Cc1ccccc1)C(=O)N[C@@H](C)COC(=O)[C@@H](CC=C)Cc1ccc(F)cc1 | -29.8% | -23.6% | nt | nt | i | nt
